Screening results deposited in PubChem by National Center for Advancing Translational Sciences (NCATS).
POLB inh: inhibitors of human DNA polymerase beta. Potency, µM (doses to about 114 µM), most hits filed as inhibitors. P06746. hit rate 1.3% among 340,000. Pol beta primer extension/strand displacement, fluorescence kinetic
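Pol beta (10 nM) and compounds were preincubated 15 min at room temperature, then 50 nM substrate (final) started primer extension/strand displacement. Reads were taken at 0 and 10 min; concentration-response data were fitted to a four-parameter Hill equation.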
Pol eta inh-1: inhibitors of human DNA polymerase eta. Q9Y253. recombinant Pol eta, fluorescent DNA replication assay. Potency, µM (titrated, usually from 114 µM), usual class: inhibitors. hit rate 1.2% among 390,000. AID 588591
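Pol eta at 10 nM preincubated with compounds 15 min at room temperature; reaction started with fluorescent substrate (50 nM final) and read kinetically at 0 and 10 min.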
PI5P4K alpha inh: blocks human PI5P4K alpha kinase activity. PI5P4Kalpha enzyme, ADP-Glo luminescence, 60 min; hits give low values. max response, %. hit rate 1.2% among 330,000. AID 652105; active = max response of -50% or lower; inconclusive = between -30% and -50%; inactive = -30% or higher; note: value at the top dose of about 77 µM
Target sequence (P48426 whole entry, looked up): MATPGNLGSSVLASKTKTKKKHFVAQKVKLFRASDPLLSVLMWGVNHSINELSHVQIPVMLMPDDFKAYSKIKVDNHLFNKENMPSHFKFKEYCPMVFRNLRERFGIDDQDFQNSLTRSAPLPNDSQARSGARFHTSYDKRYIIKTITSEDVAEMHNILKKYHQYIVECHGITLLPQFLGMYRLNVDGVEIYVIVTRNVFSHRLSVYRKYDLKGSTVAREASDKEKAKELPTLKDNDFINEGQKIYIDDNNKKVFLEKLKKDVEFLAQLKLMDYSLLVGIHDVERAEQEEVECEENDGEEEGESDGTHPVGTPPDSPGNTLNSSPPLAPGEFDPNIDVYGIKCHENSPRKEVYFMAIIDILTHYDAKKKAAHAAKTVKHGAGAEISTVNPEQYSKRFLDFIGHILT
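ADP-Glo luminescence end-point after a 60 min room-temperature kinase reaction. PI5P4Kalpha and substrate in HEPES pH 7.4 buffer with EGTA, 0.1% CHAPS and 5% DMSO; ATP at 5 microM final.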
POLI inh: blocks human DNA polymerase iota activity. Q9UNA4. Pol iota fluorescent replication assay, 10 min. Potency, µM (top dose mostly 115 µM), usual class: inhibitors. hit rate 1% among 390,000. AID 588590
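Pol iota at 10 nM preincubated 15 min with compounds at room temperature; reaction started with fluorescent substrate, 50 nM final. Fluorescence read kinetically at 0 and 10 min; buffer-only wells as negative control.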
WRN helicase inh-1: inhibitors of human WRN helicase | Q14191 | WRN helicase unwinding, fluorescent forked duplex, kinetic | Potency, µM (highest dose often 114 µM), actives largely listed as inhibitors | hit rate 0.46% among 360,000 | AID 651768; note: nearly all actives have a fitted effect of over 55% in size
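Kinetic fluorescence helicase assay: unwinding of a quenched forked DNA duplex (100 nM final) with 2 mM ATP final raises red fluorescence (525/598 nm). Compounds sat 15 min at room temperature with 20 nM WRN beforehand.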
Pol kappa inh-1: inhibitors of human DNA polymerase kappa | Q9UBT6 | purified Pol kappa, fluorescent DNA synthesis assay, 10 min | Potency, µM (series often up to 107 µM), most hits filed as inhibitors | hit rate 0.53% among 400,000 | AID 588579
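Activity was followed as the change in fluorescence between reads at 0 and 10 min after starting the reaction with 50 nM substrate. Beforehand, 10 nM polymerase had been preincubated with compound for 15 min at room temperature.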
TbPGK inh: blocks T. brucei phosphoglycerate kinase; hit rate 79% among 500; Potency, µM (highest dose often 57.5 µM), usual class: inhibitors; shares compounds with Pol kappa inh-1; TbPGK coupled GAPDH assay, Kinase-Glo luminescence; note: nearly all actives have a fitted effect of over 65% in size
POLI cherry-pick: Human Pol iota inhibitor confirmatory assay | shares compounds with Pol kappa inh-1 | Pol iota primer extension, TAMRA/BHQ fluorescence | Potency, µM, most hits filed as inhibitors | hit rate 77% among 1,500 | AID 720496
GALK inh confirm: confirmation of human galactokinase (GALK) inhibitors. hit rate 70% among 150. shares compounds with Pol eta inh-1. purified GALK, Kinase-Glo ATP depletion luminescence. Potency, µM (series often up to 115 µM), usual class: inhibitors
Redox cycling: generates H2O2 by redox cycling, flagging GALK artifacts | Potency, µM (doses to about 115 µM), hits mostly inhibitors | shares compounds with Pol eta inh-1 | hit rate 40% among 150 | Phenol red-HRP H2O2 redox cycling, absorbance 600 nm
HEK293 tox: reduces HEK-293 cell viability in GALK counter-screen. shares compounds with Pol eta inh-1. HEK-293 viability, ATP luminescence (CellTiter-Glo), 24/48 h. Potency, µM (series often up to 46.1 µM), hits mostly inhibitors. hit rate 10% among 170
Pol kappa inh-2: confirmation of human DNA polymerase kappa inhibitors; shares compounds with Pol eta inh-1; purified Pol-kappa, fluorescent strand-displacement substrate; Potency, µM, most hits filed as inhibitors; hit rate 76% among 920; AID 720501
Pol eta inh-2: confirmation of human DNA polymerase eta inhibitors | shares compounds with Pol eta inh-1 | Pol eta primer extension, TAMRA/BHQ fluorescence, 10 min | Potency, µM, usual class: inhibitors | hit rate 64% among 2,600 | AID 720502
WRN helicase inh-2: confirmation of human WRN helicase inhibitors; shares compounds with WRN helicase inh-1; WRN helicase DNA unwinding, fluorescence kinetic; Potency, µM (doses to about 57.1 µM), most hits filed as inhibitors; hit rate 63% among 610; AID 720497; note: nearly all actives have a fitted effect of over 65% in size
TO displacement: DNA binding via thiazole orange displacement; Potency, µM (top dose mostly 57.1 µM), most hits filed as inhibitors; thiazole orange DNA binding displacement, fluorescence; hit rate 10% among 610; shares compounds with WRN helicase inh-1;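 note: drop in dye fluorescence marks compound binding to DNA; nearly all actives have a fitted effect of over 60% in size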
BLM counter: counter-screen for WRN helicase inhibitors: human BLM helicase inhibition; shares compounds with WRN helicase inh-1; Recombinant BLM helicase DNA unwinding, red fluorescence; Potency, µM (doses to about 57.1 µM), actives largely listed as inhibitors; hit rate 60% among 610; AID 720503; note: nearly all actives have a fitted effect of over 60% in size
Each line names hits and unclear results; the compound was inactive in the other large screens (follow-up assays come after a bar, where shown). An excerpt weighted towards active compounds, which were near 2.8% of everything screened. Unless noted, calls come from the whole dose curve; as a rule, active = well fitted curve in the direction sought with a large enough effect; inconclusive = small, poorly fitted or top-dose-only effect, or another doubt; inactive = no such curve, though single readings can be large; an effect the other way counts as inactive or inconclusive.

Cc1ccc(NC(=O)Cn2c(=O)n(Cc3ccccc3)c(=O)c3c(C)c(C(=O)N(C)C)sc32)c(C)c1	none (no result: PI5P4K alpha inh, WRN helicase inh-1)
Cc1ccccc1C(=O)Nc1cc(C(F)(F)F)ccc1-n1cncn1	none (no result: POLB inh)
CC1Cc2ccccc2N1S(=O)(=O)c1nnc(NC(=O)c2ccccc2Br)s1 (stereo unspecified)	Pol eta inh-1 inconclusive (no result: PI5P4K alpha inh, WRN helicase inh-1) | Pol eta inh-2 inconclusive
COc1ccc(C2CC(=O)N3CN(Cc4ccco4)CSC3=C2C#N)cc1 (stereo unspecified)	POLB inh inconclusive, POLI inh inconclusive (no result: PI5P4K alpha inh)
COc1ccc(C(=O)c2cn(CC(=O)Nc3ccc4c(c3)OCCO4)c3ccc(OC)cc3c2=O)cc1	POLB inh 8.9µM, Pol eta inh-1 inconclusive, POLI inh 14µM, Pol kappa inh-1 inconclusive (no result: PI5P4K alpha inh, WRN helicase inh-1) | POLI cherry-pick 7.5 | Pol kappa inh-2 6 | Pol eta inh-2 inconclusive | WRN helicase inh-2 12µM | TO displacement 7.6µM | BLM counter 7.6µM
O=C(CSc1nc2ccsc2c(=O)n1CC1CCC(C(=O)O)CC1)c1ccc(Cl)cc1 (stereo unspecified)	POLB inh 22µM, Pol eta inh-1 40µM, POLI inh 20µM, WRN helicase inh-1 inconclusive, Pol kappa inh-1 inconclusive | POLI cherry-pick 42 | Pol kappa inh-2 60 | WRN helicase inh-2 24µM | TO displacement inactive | BLM counter 15µM
O=C(O)c1cc(N2N=C(C(F)(F)F)/C(=C/C=C/c3ccco3)C2=O)ccc1Cl	POLB inh 0.63µM, PI5P4K alpha inh -93, POLI inh 1.1µM, WRN helicase inh-1 0.84µM, Pol kappa inh-1 1.1µM | TbPGK inh 0.58µM | POLI cherry-pick 0.75 | Pol kappa inh-2 0.12 | Pol eta inh-2 0.67 | WRN helicase inh-2 1.4µM | TO displacement inactive | BLM counter 0.61µM
O=c1c(O)c(-c2ccc(O)cc2)oc2cc(O)ccc12	none (no result: POLB inh, Pol eta inh-1, PI5P4K alpha inh, POLI inh, WRN helicase inh-1)
CN(C)c1ccc(/C=C\C=C/c2ccnc3ccccc23)cc1	Pol kappa inh-1 inconclusive (no result: POLB inh, Pol eta inh-1, PI5P4K alpha inh, WRN helicase inh-1)
CCC(C)NC(=O)c1ccc2nc(Cc3ccccc3)oc2c1 (stereo unspecified)	none (no result: PI5P4K alpha inh, WRN helicase inh-1)
O=C1/C(=C/c2cccnc2)SC(=S)N1c1ccccc1	none
Cc1ccc(NC(=O)CCn2nc(C)c(S(=O)(=O)N3CCCCC3)c2C)cc1Cl	none (no result: PI5P4K alpha inh, WRN helicase inh-1)
COCCCNC(=O)/C(C#N)=C/c1ccc(OCC(=O)O)c(OC)c1	POLB inh 3.5µM, Pol eta inh-1 2.5µM, PI5P4K alpha inh inconclusive, POLI inh 10µM, WRN helicase inh-1 inconclusive, Pol kappa inh-1 22µM | POLI cherry-pick 19 | Pol eta inh-2 27 | WRN helicase inh-2 19µM | TO displacement inconclusive | BLM counter 5.4µM
Cc1cc(=O)c2c(o1)C(=O)c1occc1C2=O	Pol eta inh-1 10µM, PI5P4K alpha inh inconclusive, POLI inh 6.3µM, WRN helicase inh-1 25µM, Pol kappa inh-1 32µM (no result: POLB inh) | POLI cherry-pick 47 | Pol kappa inh-2 42 | Pol eta inh-2 30 | WRN helicase inh-2 24µM | TO displacement inactive | BLM counter inconclusive
O=C(O)CC(CCc1ccccc1)OC1OC(CO)C(O)C(O)C1O (stereo unspecified)	POLB inh 0.71µM, Pol eta inh-1 0.79µM, PI5P4K alpha inh -68, POLI inh 1.8µM, WRN helicase inh-1 inconclusive, Pol kappa inh-1 2µM | TbPGK inh inconclusive | POLI cherry-pick 2.7 | GALK inh confirm 53µM | Redox cycling inactive | HEK293 tox inactive | Pol eta inh-2 11 | WRN helicase inh-2 1.7µM | TO displacement inactive | BLM counter 1.5µM
O=C1c2cccc(NCCCNCCO)c2C(=O)c2cccc(NCCCNCCO)c21	Pol eta inh-1 4.5µM, POLI inh 45µM, WRN helicase inh-1 10µM, Pol kappa inh-1 32µM (no result: POLB inh) | POLI cherry-pick 19 | Pol kappa inh-2 17 | Pol eta inh-2 38 | WRN helicase inh-2 1.1µM | TO displacement 0.86µM | BLM counter 1.7µM
COc1ccccc1C(=O)C1CCCN(Cc2cn[nH]c2C2CCCCC2)C1 (stereo unspecified)	none
COc1ccc(OC)c(CCNC(=O)c2cccc(NC(=O)C3=C(C)OCCS3)c2)c1	none
COc1ccc(S(=O)(=O)Nc2cc(Sc3ncn[nH]3)c(O)c3ccccc23)cc1	POLB inh 22µM, POLI inh 5µM, WRN helicase inh-1 9.5µM, Pol kappa inh-1 inconclusive (no result: Pol eta inh-1, PI5P4K alpha inh) | POLI cherry-pick 42 | Pol eta inh-2 inconclusive | WRN helicase inh-2 24µM | TO displacement inactive | BLM counter inconclusive
COc1ccc(Nc2c3c(nc4ccc(NC(=O)/C=C/c5cc(OC)c(OC)c(OC)c5)cc24)CCCC3)cc1OC	POLI inh inconclusive, Pol kappa inh-1 inconclusive (no result: PI5P4K alpha inh, WRN helicase inh-1)
